# Results: PubChem BioAssay (NCATS)
# Results filed as inconclusive are left out. Calls of active or inactive are those of the source. Calls come from the whole dose curve; as a rule, active = well fitted inhibition curve with a large enough effect; inconclusive = small, poorly fitted or top-dose-only effect; inactive = flat fitted curve, though single readings scatter.
# Legend:
# [1] = qHTS for identification of novel therapeutic agents for treatment of microphthalmiaassociated transcription factor (MiT) renal cell carcinoma (RCC) (AID 1963991); conditions: CellTiter-Glo, 48 h, stronger effect = lower value
# Method in brief: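 Curves over 11 concentrations were fitted to CellTiter-Glo luminescence, scaled between empty wells (0%) and DMSO (100%) viability. Cells were UOK109, UOK124 and UOK145 TFE3-fusion RCC lines at 500/well, exposed 48 hours at 37 C.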
# [2] = qHTS profiling for inhibitors of Plasmodium falciparum proliferation (AID 504749); note: nearly all actives have a fitted effect of over 60% in size; note: potency is the fitted concentration of half-maximal effect;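 for activity, negative = inhibition: 0% = DMSO vehicle and full inhibition = artemisinin control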; conditions: P. falciparum in erythrocytes, SYBR Green DNA, 72 h
# Method in brief: (§1)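 Parasite proliferation within erythrocytes, 72 h exposure. Endpoint: SYBR Green I fluorescence after overnight lysis at room temperature. Controls: 0.29 uM artemisinin, DMSO.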
# 3D7 = test: as above; conditions: P. falciparum in erythrocytes, SYBR Green DNA, 72 h; series mostly up to 28.7 µM
# Method in brief: as §1
# 7G8 = test: as above; conditions: P. falciparum in erythrocytes, SYBR Green DNA, 72 h; series mostly up to 28.7 µM
# Method in brief: as §1
# AA1029 = test: as above; conditions: P. falciparum in erythrocytes, SYBR Green DNA, 72 h; series mostly up to 28.7 µM
# Method in brief: as §1
# [3] = TFE3-RCC UOK109 viability, measured here: UOK109 Z-AUC
# [4] = TFE3-RCC viability, measured here: UOK124 Z-AUC
# [5] = TFE3-RCC viability, measured here: UOK145 Z-AUC
# [6] = at 28.7 µM (top of the series), parasite line A
# [7] = at 28.7 µM (top of the series), parasite line B
# [8] = at 12.8 µM (top of the series), parasite line A
# [9] = at 12.8 µM (top of the series), parasite line B
compound,measurement,setting,value
CCN[C@H]1C[C@H](C)S(=O)(=O)c2sc(S(N)(=O)=O)cc21,z-score,[1]; [3],0.833
same,z-score,[1]; [4],0.48
same,z-score,[1]; [5],0.605
Cc1nnc(NS(=O)(=O)c2ccc(N)cc2)s1,"activity, negative = inhibition",[2]; [6],1.45% (inactive)
same,"activity, negative = inhibition",[2]; [7],11.3% (inactive)
same,Potency,3D7,inactive
same,Potency,7G8,inactive
same,Potency,AA1029,inactive
COc1ccccc1OCC(O)COC(N)=O (stereo not drawn),z-score,[1]; [3],0.0196
same,z-score,[1]; [4],0.974
same,z-score,[1]; [5],0.377
NS(=O)(=O)c1cc2c(cc1Cl)NC(C(Cl)Cl)NS2(=O)=O (stereo not drawn),z-score,[1]; [3],0.286
same,z-score,[1]; [4],0.327
same,z-score,[1]; [5],0.519
CC[C@H](NC(C)C)[C@H](O)c1ccc(O)c2[nH]c(=O)ccc12,z-score,[1]; [3],0.709
same,z-score,[1]; [4],0.735
same,z-score,[1]; [5],1.42
same,"activity, negative = inhibition",[2]; [6],3.5% (inactive)
same,"activity, negative = inhibition",[2]; [7],5.44% (inactive)
same,Potency,3D7,inactive
same,Potency,7G8,inactive
same,Potency,AA1029,inactive
CN(C)CCc1c[nH]c2ccc(CS(=O)(=O)N3CCCC3)cc12,z-score,[1]; [3],-0.684
same,z-score,[1]; [4],-0.106
same,z-score,[1]; [5],0.603
same,"activity, negative = inhibition",[2]; [6],-2.84% (inactive)
same,"activity, negative = inhibition",[2]; [7],-4.67% (inactive)
same,Potency,3D7,inactive
same,Potency,7G8,inactive
same,Potency,AA1029,inactive
Cc1onc(-c2ccccc2Cl)c1C(=O)N[C@@H]1C(=O)N2[C@@H]1SC(C)(C)[C@@H]2C(=O)O,z-score,[1]; [3],1.22
same,z-score,[1]; [4],0.834
same,z-score,[1]; [5],1.69
COc1cnc(NS(=O)(=O)c2ccc(N)cc2)nc1,"activity, negative = inhibition",[2]; [8],3.37% (inactive)
same,"activity, negative = inhibition",[2]; [9],2.7% (inactive)
same,Potency,3D7,inactive
same,Potency,7G8,inactive
same,Potency,AA1029,inactive
CN(Cc1cc(Br)cc(Br)c1N)C1CCCCC1,z-score,[1]; [3],1.13
same,z-score,[1]; [4],0.389
same,z-score,[1]; [5],1.53
same,"activity, negative = inhibition",[2]; [6],-5.78% (inactive)
same,"activity, negative = inhibition",[2]; [7],-15.1% (inactive)
same,Potency,AA1029,inactive
COc1nc(N)nc2c1ncn2[C@@H]1O[C@H](CO)[C@@H](O)[C@@H]1O,"activity, negative = inhibition",[2]; [6],-5.23% (inactive)
same,"activity, negative = inhibition",[2]; [7],-4.98% (inactive)
same,Potency,3D7,inactive
same,Potency,AA1029,inactive
CCN(C)C(=O)Oc1cccc([C@H](C)N(C)C)c1,z-score,[1]; [3],0.893
same,z-score,[1]; [4],0.446
same,z-score,[1]; [5],1.29
same,"activity, negative = inhibition",[2]; [6],3.53% (inactive)
same,"activity, negative = inhibition",[2]; [7],1.69% (inactive)
same,Potency,3D7,inactive
same,Potency,7G8,inactive
same,Potency,AA1029,inactive
CN1CCCC(n2nc(Cc3ccc(Cl)cc3)c3ccccc3c2=O)CC1 (stereo not drawn),"activity, negative = inhibition",[2]; [6],-9.96% (inactive)
same,"activity, negative = inhibition",[2]; [7],-11.1% (inactive)
same,Potency,3D7,inactive
same,Potency,7G8,12.6 µM (active)
CC(C)OC(=O)OCOP(=O)(CO[C@H](C)Cn1cnc2c(N)ncnc21)OCOC(=O)OC(C)C,z-score,[1]; [3],0.412
same,z-score,[1]; [4],0.776
same,z-score,[1]; [5],0.601
CCN(CC)CC#CCOC(=O)C(O)(c1ccccc1)C1CCCCC1 (stereo not drawn),z-score,[1]; [3],0.714
same,z-score,[1]; [4],0.353
same,z-score,[1]; [5],0.607
CCn1cc(C(=O)O)c(=O)c2cc(F)c(N3CCNCC3)nc21,z-score,[1]; [3],0.63
same,z-score,[1]; [4],-0.25
same,z-score,[1]; [5],0.63
same,"activity, negative = inhibition",[2]; [8],-33.7% (inactive)
same,"activity, negative = inhibition",[2]; [9],-38.9% (inactive)
same,Potency,3D7,inactive
CN(C)CCc1c[nH]c2ccc(C[C@H]3COC(=O)N3)cc12,z-score,[1]; [3],0.402
same,z-score,[1]; [4],-0.14
same,z-score,[1]; [5],0.58
NC(=O)N1c2ccccc2CC(=O)c2ccccc21,z-score,[1]; [3],0.211
same,z-score,[1]; [4],0.361
same,z-score,[1]; [5],-0.025
same,"activity, negative = inhibition",[2]; [6],-5.05% (inactive)
same,"activity, negative = inhibition",[2]; [7],-8.83% (inactive)
same,Potency,3D7,inactive
same,Potency,7G8,inactive
same,Potency,AA1029,inactive
COC(=O)Nc1nc2ccc(Sc3ccccc3)cc2[nH]1,"activity, negative = inhibition",[2]; [8],5.04% (inactive)
same,"activity, negative = inhibition",[2]; [9],-0.246% (inactive)
same,Potency,3D7,inactive
same,Potency,7G8,inactive
same,Potency,AA1029,inactive
